Screens deposited in PubChem BioAssay by several laboratories.
The list is not random: actives were taken first. Their share in the collection is about 3.4%.
TROY NFkB inh – inhibitors of TROY-driven NF-kB signaling, primary screen, Q293 LMP1-TROYcd cells, NF-kB luciferase, uHTS | Q293 LMP1-TROYcd NF-kB luciferase reporter, 4 h | inhibition, % at 10 µM | actives 0.98% (n = 360,000);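 active = compounds whose plate-normalised and pattern-corrected inhibition of the luciferase reporter signal at the single screening dose is 50% or more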
TRPM1 prom inh – inhibitors of MITF-dependent TRPM1 promoter reporter, primary screen, cell-based, SK-MEL-5, single point, luciferase. SK-MEL-5 TRPM1 promoter luciferase, 24 h. inhibition, % at 12.5 µM. actives 0.83% (n = 330,000). AID 488899, 2010;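 active = mean inhibition across replicates of 60% or more, whatever share of single replicates reaches that level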
HIF-2a inh – HIF-2a reporter inhibitors, primary screen, luminescence, 786-0 RCC cells; 786-0 RCC cells HIF-2a reporter, luciferase luminescence, overnight; inhibition, % at 18.8 µM; actives 0.72% (n = 360,000); AID 624352, 2012;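 active = inhibition of the luminescence signal of 40% or more relative to plate controls, in a single-dose primary screen at 18.75 µM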
TWEAK-Fn14 inh – inhibitors of TWEAK-Fn14 signaling, primary screen, luciferase reporter cells, uHTS; AID 1159606, 2016; inhibition, % at 10 µM; TWEAK-stimulated Fn14 reporter cells, luciferase luminescence, 8 h; actives 2% (n = 360,000); in the data active = inhibition above about 50%
Shn3 3UTR inh – reduction of Shn3 3'UTR firefly luciferase signal, primary screen, Schnurri-3 inhibitor project, cell-based, Clone20 osteoblasts, set 2 | Clone20 osteoblast Shn3 3'UTR firefly luciferase, 24 h | inhibition, % at 12.5 µM | actives 0.52% (n = 360,000) | AID 588674, 2011;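 active = mean inhibition of at least 75% with every replicate also reaching 75%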
LMP1 NFkB inh – EBV LMP1-driven NF-kappaB luciferase reporter inhibitors, primary screen, cell-based, luminescence, single point | AID 504558, 2011 | actives 0.69% (n = 350,000) | LMP1-induced NF-kappaB luciferase reporter cells | inhibition, % at 12.5 µM; in the data active = inhibition above about 41%
A number is an active result; – = inactive; ? = inconclusive; · = no result given.

SMILES | TROY NFkB inh | TRPM1 prom inh | HIF-2a inh | TWEAK-Fn14 inh | Shn3 3UTR inh | LMP1 NFkB inh
CC(=O)Oc1ccc2c(=O)c(-c3nc4ccccc4s3)coc2c1 | 53 | – | – | 83 | – | –
CC(C1CC1)N(Cc1ccccc1)C(=O)NC(=O)c1ccccc1 (stereo not drawn) | – | – | – | – | – | –
C=CCn1cc(CN2CCC(C(=O)Nc3cccc(-c4cccc(Cl)c4)c3)CC2)c(C)n1 | – | 75 | – | – | – | –
CCCCN(CC)CCNC(=O)c1cc2c(-c3ccc(Cl)cc3)nn(C)c2s1 | – | 68.2 | – | – | – | –
CC(C)(C)OC(=O)NCc1ccc(CNC(=O)c2nc[nH]c2C(=O)NCc2ccc(CNC(=O)OC(C)(C)C)cc2)cc1 | – | – | – | – | 86.8 | –
O=C1ON=C(c2ccccc2)/C1=C/c1ccc(-c2ccccc2[N+](=O)[O-])o1 | – | 67 | 98 | 95 | ? | –
CN(C)c1ccc(N=Nc2nccs2)cc1 | – | · | – | 79.4 | – | –
COc1ccccc1NS(=O)(=O)c1ccc(C(=O)N2CC(C)OC(C)C2)cc1 (stereo not drawn) | – | – | – | – | – | –
CCC(CC)c1nnc(NC(=O)Cc2c[nH]c3ccccc23)s1 | – | · | – | – | – | –
O=C(Nc1cccc(S(=O)(=O)N2CCOCC2)c1)C1CC1 | – | – | – | – | – | –
O=C(NC(=S)N1CCCCC1c1cccnc1)c1ccc(F)cc1 (stereo not drawn) | 73 | – | – | – | – | –
CCCCCCCN1C2=NCCCN2c2ccccc21 | – | – | – | – | 87 | –
c1ccc(-n2nnnc2-n2cnc3ccccc32)cc1 | – | – | – | 53.7 | – | –
CCC(c1nc2ccccc2[nH]1)N(C(=O)C1=NNC(=O)CC1)c1ccccc1 (stereo not drawn) | – | · | – | – | – | ·
CCNC(=O)C1(C)CCN(C(=O)c2ccc(OC)c(OC)c2)C1 (stereo not drawn) | – | · | – | – | – | ·
O=[N+]([O-])c1ccc(NCCOc2ccccc2Cl)nc1 | – | · | – | 51 | – | –
Nc1nc(N)c2cc(CNc3ccc(Cl)c(Cl)c3)ccc2n1 | – | · | – | 98 | ? | –
CC1(C)CC(=O)C=C(c2ccc(Oc3ccccc3)cc2)C1=O | – | · | – | – | – | –
CCn1cc(S(=O)(=O)N2CCN(Cc3cccc(Cl)c3)CC2)cn1 | – | – | – | – | – | –
CCN(CC)C(=O)c1cccc(-c2csc(C(NC(C)=O)c3ccc(F)c(F)c3)n2)c1 (stereo not drawn) | – | · | – | – | – | ·
CCN(C[C@H]1N[C@@](Cc2ccccc2)(C(=O)OC)[C@H]2C(=O)N(Cc3ccccc3)C(=O)[C@@H]12)C(=O)Nc1ccc(Cl)cc1 | – | – | – | – | – | –
Cc1ccc(NC(=O)COC(=O)c2c[nH]c3ccccc23)cc1C | – | – | – | – | – | –
[O-][N+]1=c2ccc(Nc3ccccc3)cc2=NC12CCCCC2 | – | 61 | – | – | – | –
CC1(c2ccccc2)NC(=O)N(CC(=O)N(c2ccccc2)C2CCS(=O)(=O)C2)C1=O (stereo not drawn) | – | – | – | – | – | –
O=c1c(-c2ccccc2)nc2ccccc2n1C(CCc1ccccc1)c1nc2ccccc2[nH]1 (stereo not drawn) | · | · | – | · | · | ·
SMILES | TROY NFkB inh | TRPM1 prom inh | HIF-2a inh | TWEAK-Fn14 inh | Shn3 3UTR inh | LMP1 NFkB inh
O=[N+]([O-])c1ccc(COP(=O)(O)OCc2ccc([N+](=O)[O-])cc2)cc1 | – | · | – | – | – | ·
Cc1cc(=O)oc2cc(OCC(=O)Nc3nnc(C(C)C)s3)ccc12 | – | – | – | 77.4 | – | –
CN(C)CCCNC(=O)C[C@H]1C[C@H](C(=O)N2CCOCC2)[C@@]2(C)c3[nH]c4ccc(Cl)cc4c3CCN2C1=O | – | – | – | – | – | –
Nn1c(-c2ccccc2)nc2cc(Cl)ccc2c1=O | – | – | – | – | – | –
COc1ccccc1-c1sc2cc3c(cc2c1C#Cc1cncn1C)OCO3 | – | – | – | – | – | –
CC(C)N=c1cc2n(-c3ccc(Cl)cc3)c3ccccc3nc-2cc1Nc1ccc(Cl)cc1 | – | 74 | – | – | – | –
CNc1nnc(-c2ccc(N(C)C)cc2)s1 | – | – | – | 61.5 | – | –
CCc1ccc(OCc2nc(-c3ccccn3)no2)c(Br)c1 | – | – | – | 59.2 | – | –
COc1ccc(C(=O)/C=C/Nc2ccc(S(=O)(=O)Nc3cccc(C(C)=O)c3)cc2)cc1 | – | – | – | 79 | ? | –
Cc1nc(N)nc(N)c1/C=C/C(C)(C)c1ccc(Cl)cc1 | – | – | – | – | – | 46
O=C(C1CC(=O)N(c2ccccc2F)C1)N1CCOCC1 (stereo not drawn) | – | – | – | – | – | –
Oc1c(C(Nc2ccccn2)c2ccccn2)ccc2cccnc12 (stereo not drawn) | – | 71 | – | – | – | –
COCCNC(=O)C1(C)Cc2c(-c3ccc(N(C)C)cc3)ccnc2O1 (stereo not drawn) | – | · | – | – | – | ·
O=C(O)CSc1ncnc2c1oc1ccccc12 | · | – | – | – | – | –
Cc1ccc(-c2csc3ncnc(N4CCc5ccccc5C4)c23)cc1 | 58 | – | – | 78 | – | –
CCOc1ccc(Br)cc1S(=O)(=O)Nc1cccc(S(=O)(=O)N(C)c2ccccc2)c1 | 77 | – | – | – | – | –
CN(C)S(=O)(=O)c1cccc(NC(=O)c2cccc(S(=O)(=O)N3CCc4ccccc43)c2)c1 | – | · | – | 60 | 92 | –
COc1ccc(CNC(=O)c2sc(=O)n(Cc3ccc(-c4ccccc4)cc3)c2C)cc1OC | – | · | – | 60.6 | – | ·
Cc1cccc(C(=O)Oc2ccc(/C=N/NC(=O)c3ccc(O)cc3)cc2)c1 | 52 | – | – | – | – | –
CCOc1ccc(NC(=O)CN(C)C(=O)C2CC(=O)N(c3cccc(SC)c3)C2)cc1OCC (stereo not drawn) | – | – | – | – | – | –
NC(=O)CC(NC(=O)Cc1ccc(Br)cc1)c1ccc(N2CCc3ccccc3C2)c([N+](=O)[O-])c1 (stereo not drawn) | – | – | – | – | – | –
N#CC(C#N)=C1CCCc2sccc21 | – | – | – | – | – | –
Cc1ccc(C(=O)NCCn2cc(SCC(=O)Nc3nnc(C)s3)c3ccccc32)cc1 | 77 | · | – | 91 | – | –
COc1ccc(Oc2ccc(/C=N/NC(=O)c3cccnc3)cc2[N+](=O)[O-])cc1 | – | – | – | – | – | –
Oc1cc(NCc2cccnc2)ccc1-c1nc2ccccc2o1 | – | – | – | 103 | – | –
COc1ccc(-n2c(SCC(=O)Nc3cc(C)on3)nc3c(c2=O)SCC3)cc1OC | – | – | – | – | – | –
O=C(c1ccccc1)n1c(=S)nc2ccccn21 | 59.6 | – | – | 82.4 | – | –
N#C/C(=C/c1ccc(CNC(=O)C(=O)Nc2cc(Cl)cc(Cl)c2)o1)C(=O)NCc1cccnc1 | – | – | – | – | – | –
